Rows were chosen to be rich in hits. Some 1% of all compounds tested hit in one or more screens of this group.
TRPML1 ag: activates the human TRPML1 channel; TRPML1-expressing cells, Ca2+ dye fluorescence, FDSS; activation, % (no concentration beside the values); Q9GZU1; 0.12% of 410,000 active; in the data active = activation above about 50%; inconclusive = mostly about 30% to 49%
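Tet-induced TRPML1-DL cells, 1,500 per well, cultured overnight, were loaded with a no-wash Ca2+ dye for 45–90 min. Calcium fluorescence was recorded on the FDSS for 110 s after compound addition, before the EC80 agonist (4 uM 54-4) was added.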
KCNH2 3.1 inh: inhibitors of human KCNH2 3.1 potassium channel isoform. U2OS KCNH2 3.1, thallium flux FluxOr; stronger effect = lower value. activity change, % (tested at about 1.8 µM). 0.95% of 340,000 active. AID 720553;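 active = maximum activity change below -70%; inconclusive = maximum activity change from -70% to -50%; inactive = maximum activity change above -50%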;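 note: thallium influx rate constant from kinetic fluorescence after stimulation buffer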
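FluxOr-based Tl+ influx in U2OS cells transduced with KCNH2 3.1 virus; rate constants normalized to DMSO controls.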
hERG WT inh: blocks the wildtype human KCNH2 potassium channel | 0.37% of 340,000 active | U2OS, BacMam KCNH2, thallium flux FluxOr; stronger effect = lower value | activity change, % at 1.84 µM;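 active = maximum activity change below -70%; inconclusive = maximum activity change between -70% and -50%; inactive = maximum activity change above -50%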
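U2OS cells transduced with wild-type KCNH2 virus are loaded with FluxOr dye for 45 min, and thallium flux is measured in kinetic reads before and after stimulation buffer. Rate constants are normalized to DMSO controls.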
TSG101-PTAP inh: blocks PTAP/TSG101 interaction to inhibit HIV-1 budding | Q99816 | Fluorescence polarization, FITC-PTAP peptide / Tsg101 binding | Potency, µM (highest dose often 115 µM), most hits filed as inhibitors | 340,000 tested, under 10 active | AID 493005; active = well fitted inhibition curve with a large enough effect in the main read-out, with a control signal flat, not every such curve was filed as active; inconclusive = small, poorly fitted or top-dose-only effect, or effect the other way, or a change in a side signal; inactive = no such curve, though single readings can be large or run the other way
Target sequence (Q99816 whole entry, looked up): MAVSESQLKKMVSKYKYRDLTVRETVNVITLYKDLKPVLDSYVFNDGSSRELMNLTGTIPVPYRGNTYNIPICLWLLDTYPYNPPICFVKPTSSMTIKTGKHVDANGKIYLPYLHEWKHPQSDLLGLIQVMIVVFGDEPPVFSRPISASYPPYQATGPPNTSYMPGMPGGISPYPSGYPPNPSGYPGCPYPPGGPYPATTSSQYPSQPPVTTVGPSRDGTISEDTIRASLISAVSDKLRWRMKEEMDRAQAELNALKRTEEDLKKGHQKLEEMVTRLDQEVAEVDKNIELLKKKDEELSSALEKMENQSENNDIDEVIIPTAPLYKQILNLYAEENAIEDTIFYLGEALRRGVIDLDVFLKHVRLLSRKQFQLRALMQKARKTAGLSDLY
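Tsg101 binding domain (10 uM final) was mixed with compound and a FITC-labeled PTAP peptide (50 nM final) in HEPES pH 7.5 buffer with NaCl, Tween 20, EDTA and TCEP; fluorescence polarization was read after 20 min at r.t.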
Glioma ERSR ind: induces the endoplasmic reticulum stress response in human glioma cells; U87-MG GRP78 promoter luciferase reporter, 16 h; Potency, µM, most hits filed as activators; 0.02% of 420,000 active; active = well fitted activation curve with a large enough effect; inconclusive = small, poorly fitted or top-dose-only effect; inactive = no such curve, though single readings can be large or run the other way; note: series mostly up to about 76 µM; nearly all actives have a fitted effect of over 35% in size
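ERSR induction read as luciferase luminescence (Bright-Glo, 10 min at room temperature) in stably transfected human U87-MG glioma cells exposed to compounds for 16 h, using GRP78 as sensor.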
TRPML1 inh: blocks the human TRPML1 channel. Q9GZU1. TRPML1-inducible cells, Ca2+ dye fluorescence, FDSS; stronger effect = lower value; inhibition of EC80 agonist-evoked calcium signal. activity change, negative = inhibition, % (concentration not given with the values). 0.02% of 390,000 active. AID 624415; in the data active = activity change below about -50%; inconclusive = between about -30% and that limit;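 note: stimulus is agonist 54-4 at its EC80 concentration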
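TRPML1-DL cells, Tet-induced overnight (~16 h, 37 °C) at 1,500 cells/well, were loaded with Ca8 no-wash dye plus quencher for 45-90 min at room temperature. Compounds were pinned during FDSS kinetic reading; agonist 54-4 at EC80 (4 uM final) then added.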
Numbers stand for hits.

What do the screens show for `Cc1ccc(C2C3=C(CC(C)(C)CC3=O)OC3=C2C(=O)CC(C)(C)C3)cc1`?
TRPML1 ag: inactive; KCNH2 3.1 inh: -85; hERG WT inh: inactive; TSG101-PTAP inh: inactive; Glioma ERSR ind: inactive; TRPML1 inh: inactive

What do the screens show for `Cc1c(NC(=O)Nc2cccc(Cl)c2)c(=O)n(-c2ccccc2)n1C`?
TRPML1 ag: inactive; KCNH2 3.1 inh: inactive; hERG WT inh: inactive; TSG101-PTAP inh: inactive; Glioma ERSR ind: inactive; TRPML1 inh: inactive

What do the screens show for `Cc1c(C(=O)NCC2CC2)sc2ncnc(NCCN3CCCCC3)c12`?
Glioma ERSR ind: inactive

Results for CC(C)(C)n1ncc2c(=O)n(Cc3ccc([S+](=O)([O-])N4CCOCC4)cc3)cnc21 ?
TRPML1 ag: inactive; Glioma ERSR ind: inactive; TRPML1 inh: inactive

Results for CN(C)CCCNC(=O)/C(=C/c1ccc(-c2ccc([N+](=O)[O-])cc2)o1)NC(=O)c1ccccc1 ?
TRPML1 ag: inactive; KCNH2 3.1 inh: -99; hERG WT inh: inconclusive; TSG101-PTAP inh: inactive; Glioma ERSR ind: inactive; TRPML1 inh: inactive

How did Cc1ccc2nc(SCC(=O)N(C)C3CCS(=O)(=O)C3)[nH]c2c1 (stereo not drawn) do in these assays?
TRPML1 ag: inactive; KCNH2 3.1 inh: -198; hERG WT inh: inactive; TSG101-PTAP inh: inactive; Glioma ERSR ind: inactive; TRPML1 inh: inactive

How did Cc1cc(C)nc(-c2cccc3c2OC(CNC(=O)c2ccc(Cn4nc(C)cc4C)cc2)C3)n1 (stereo not drawn) do in these assays?
Glioma ERSR ind: inactive

What do the screens show for `CCCS(=O)(=O)NCc1c(C)ncc2c1CCN(C(=O)/C=C/c1ccccc1)C2`?
Glioma ERSR ind: inactive

Results for O=C(NCC1Cc2cc(F)cc(-c3cccnc3)c2O1)c1cnn(-c2ccccc2)c1 (stereo not drawn) ?
Glioma ERSR ind: inactive

How did COc1ccccc1N1CC(C)(C)C(=O)N(C(=O)c2ccc(C)cc2)C1=S do in these assays?
TRPML1 ag: inactive; KCNH2 3.1 inh: inactive; hERG WT inh: inactive; TSG101-PTAP inh: inactive; Glioma ERSR ind: 25µM; TRPML1 inh: inactive

How did CO[C@H]1[C@H](NC(=O)c2ccco2)c2ccccc2C12CCN(Cc1cnn(-c3ccccc3)c1)CC2 do in these assays?
Glioma ERSR ind: inactive

Results for CC1/C(=N/O)C(CN(C)C)C2CC1C2(C)C (stereo not drawn) ?
TRPML1 ag: inactive; KCNH2 3.1 inh: inactive; hERG WT inh: -291; TSG101-PTAP inh: inactive; Glioma ERSR ind: inactive; TRPML1 inh: inactive

How did Cc1ncc2c(c1CNC(=O)/C=C/c1cccs1)CCN(C(=O)c1ccc3c(c1)OCCO3)C2 do in these assays?
Glioma ERSR ind: inactive

Results for O=C(NCc1nnc2n1CCN(Cc1ccc(C(F)(F)F)cc1)CC2)c1ccccn1 ?
Glioma ERSR ind: inactive

Results for O=C(Nc1ccc(N2CCN(C(=O)c3ccco3)CC2)c(Cl)c1)c1cc2ccccc2o1 ?
TRPML1 ag: inactive; KCNH2 3.1 inh: -112.7; hERG WT inh: inactive; TSG101-PTAP inh: inactive; Glioma ERSR ind: inactive; TRPML1 inh: inactive

Results for O=C(NNC(=O)c1ccc2ccccc2c1O)NC1CCCCC1 ?
TRPML1 ag: inactive; KCNH2 3.1 inh: inactive; hERG WT inh: -88; TSG101-PTAP inh: inactive; Glioma ERSR ind: inactive; TRPML1 inh: inactive

Results for Cc1cc(N2CCN(S(=O)(=O)c3ccccc3)CC2)c2ccccc2n1 ?
TRPML1 ag: inactive; KCNH2 3.1 inh: inactive; hERG WT inh: -109; TSG101-PTAP inh: inactive; Glioma ERSR ind: inactive; TRPML1 inh: inactive

Results for CCCCCCCCCC[n+]1ccc(/C=C/c2c(C)[nH]c3ccccc23)cc1 ?
TRPML1 ag: 123; Glioma ERSR ind: inactive

Results for COC(=O)c1oc2ccccc2c1N ?
TRPML1 ag: inactive; KCNH2 3.1 inh: inactive; hERG WT inh: inactive; TSG101-PTAP inh: inactive; Glioma ERSR ind: inactive; TRPML1 inh: inactive

What do the screens show for `COc1ccc(CN2CCCC(CO)(Cc3ccc(F)cc3F)C2)cc1` (stereo not drawn)?
TRPML1 ag: inactive; KCNH2 3.1 inh: inactive; hERG WT inh: inactive; TSG101-PTAP inh: inactive; Glioma ERSR ind: inactive; TRPML1 inh: inactive
